Screening data: PubChem BioAssay, National Center for Advancing Translational Sciences (NCATS)
APE1 inh-1 – inhibitors of human APE1 endonuclease; P27695; recombinant APE1, TAMRA/BHQ-2 abasic DNA cleavage fluorescence; Potency, µM (top dose mostly 65.8 µM), for the others: top-dose activity change, negative = inhibition, hits mostly inhibitors; 350,000 compounds, 0.35% hits; AID 2517;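 further: plate controls were vehicle for no effect and reference inhibitor for full effect; nearly all actives have a fitted effect of over 55% in size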
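Incision of a quenched TAMRA/BHQ-2 THF abasic-site duplex (50 nM) by 0.75 nM APE1, after 15 min compound preincubation, measured as fluorescence increase over three 60 s reads. Values normalized to buffer, DMSO and NSC13755 control wells.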
Pol beta inh – blocks human DNA polymerase beta activity | 340,000 compounds, 1.3% hits | Pol beta primer extension/strand displacement, fluorescence kinetic | Potency, µM (titrated, usually from 114 µM), inactives show top-dose activity change, negative = inhibition, most hits filed as inhibitors | P06746; further: on the % scale 0 is the no-effect control and ±100 the full control effect
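Preincubation: enzyme (10 nM) with compound, 15 min, RT. Reaction: substrate added to 50 nM final. Reads: 0 and 10 min. Analysis: normalized, Hill fit.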
Pol kappa inh – inhibitors of human DNA polymerase kappa; AID 588579; Q9UBT6; 400,000 compounds, 0.53% hits; purified Pol kappa, fluorescent DNA synthesis assay, 10 min; Potency, µM (highest dose often 107 µM), for inactives: at the top dose activity, negative = inhibition, hits mostly inhibitors; further: on the % scale 0 is the no-effect control and ±100 the full control effect
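10 nM Pol kappa was preincubated with compounds for 15 min at room temperature. Reaction started with 50 nM (final) substrate. Fluorescence read kinetically at 0 and 10 min.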
POLH inh – DNA polymerase eta (human) inhibition. 390,000 compounds, 1.2% hits. recombinant Pol eta, fluorescent DNA replication assay. Q9Y253. Potency, µM (highest dose often 114 µM), for the others: at the highest dose activity change, negative = inhibition, most hits filed as inhibitors; further: on the % scale 0 is the no-effect control and ±100 the full control effect
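Pol eta at 10 nM preincubated with compounds 15 min at room temperature; reaction started with fluorescent substrate (50 nM final) and read kinetically at 0 and 10 min.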
POLI inh – DNA polymerase iota (human) inhibition | Q9UNA4 | Pol iota fluorescent replication assay, 10 min | Potency, µM (doses to about 115 µM), for the others: at the highest dose activity, negative = inhibition, most hits filed as inhibitors | 390,000 compounds, 1% hits | AID 588590
Target sequence (Q9UNA4 whole entry, looked up): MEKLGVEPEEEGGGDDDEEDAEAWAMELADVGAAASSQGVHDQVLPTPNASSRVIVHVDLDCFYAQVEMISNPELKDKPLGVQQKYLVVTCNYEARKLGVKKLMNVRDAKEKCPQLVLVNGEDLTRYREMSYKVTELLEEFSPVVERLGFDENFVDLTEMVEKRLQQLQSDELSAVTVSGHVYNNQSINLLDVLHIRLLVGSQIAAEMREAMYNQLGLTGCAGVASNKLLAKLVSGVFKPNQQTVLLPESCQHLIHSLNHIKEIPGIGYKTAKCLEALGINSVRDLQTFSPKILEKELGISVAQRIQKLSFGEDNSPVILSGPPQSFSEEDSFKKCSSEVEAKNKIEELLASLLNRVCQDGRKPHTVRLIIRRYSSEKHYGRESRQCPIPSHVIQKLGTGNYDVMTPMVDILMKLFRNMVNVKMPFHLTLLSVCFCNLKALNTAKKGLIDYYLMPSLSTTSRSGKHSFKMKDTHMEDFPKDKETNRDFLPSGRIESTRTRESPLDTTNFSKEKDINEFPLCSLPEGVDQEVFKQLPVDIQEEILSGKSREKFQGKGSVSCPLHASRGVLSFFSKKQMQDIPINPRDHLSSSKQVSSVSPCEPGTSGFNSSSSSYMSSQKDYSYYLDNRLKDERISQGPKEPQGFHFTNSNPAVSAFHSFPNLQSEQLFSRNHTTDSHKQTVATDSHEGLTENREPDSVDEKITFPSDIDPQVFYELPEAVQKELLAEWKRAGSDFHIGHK
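Fluorescent replication assay read twice, at 0 min and 10 min after adding 50 nM (final) substrate. Enzyme (10 nM) and compounds were first incubated 15 min at room temperature; enzyme-free buffer wells were negative controls.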
GLS inhibitor – blocks human kidney-isoform glutaminase activity | Potency, µM (doses to about 45.5 µM), without a hit: top-dose activity change, negative = inhibition, hits mostly inhibitors | 410,000 compounds, 0.21% hits | GLS enzymatic activity, qHTS titration | O94925 | AID 624170; further: on the % scale 0 is the no-effect control and ±100 the full control effect
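hKGA; 45 mM KH2PO4 pH 8.2 + 0.02% Tween-20; cpd via pin tool; 1 mM Gln soln; GluOx/HRP/Amplex Red; RT 30 min; fluor. t0 & final.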
APE1 dye cs – displaces fluorescent dye from DNA, flagging APE1 artifacts; shares compounds with APE1 inh-1; DNA fluorescent dye displacement counterscreen, fluorescence; Potency, µM (titrated, usually from 28.5 µM), inactives show at the top dose activity change, negative = inhibition, actives largely listed as inhibitors; 480 compounds, 7% hits;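 further: loss of thiazole orange fluorescence as the dye is displaced from duplex DNA; 0% = ThO with dsDNA and no compound and -100% = ThO without dsDNA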
Endo IV inh – counter-screen for APE1 inhibitors: inhibitors of E. coli endonuclease IV. shares compounds with APE1 inh-1. E. coli Endo IV, fluorogenic AP-site DNA cleavage. Potency, µM (highest dose often 27.1 µM), without a hit: at the top dose activity change, negative = inhibition, usual class: inhibitors. 560 compounds, 4% hits;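 further: plate controls were uninhibited enzyme wells for no effect and no enzyme buffer wells for full effect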
APE1 inh-2 – APE1 (human) endonuclease inhibition, confirmation | shares compounds with APE1 inh-1 | purified APE1, fluorogenic abasic-site DNA cleavage | Potency, µM (titrated, usually from 57.1 µM), for inactives: top-dose activity change, negative = inhibition, hits mostly inhibitors | 750 compounds, 44% hits | AID 2572; further: on the % scale 0 is the no-effect control and ±100 the full control effect; nearly all actives have a fitted effect of over 30% in size
APE1 FP inh – APE1 (human) DNA binding inhibition, fluorescence polarization. shares compounds with APE1 inh-1. APE1 binding to TAMRA-labelled double-stranded DNA, fluorescence polarization displacement. Potency, µM (highest dose often 28.5 µM), without a hit: at the top dose activity, negative = inhibition, most hits filed as inhibitors. 480 compounds, 7% hits; further: on the % scale 0 is the no-effect control and ±100 the full control effect
* marks the source's active call; other numbers are inactive results; ? = inconclusive; . = no result shown; ! = not confirmed by another sample; [ ] = remark or other dose. Only some compounds are listed: those with a hit (about 2.4% of all), similar ones and a draw of the others. The call rests on the fitted dose curve; in most records, active means well fitted curve in the direction sought with a large enough effect; inconclusive means small, poorly fitted or top-dose-only effect, or another doubt; inactive means no such curve, though single readings can be large; an effect the other way counts as inactive or inconclusive. Potency means the concentration at half of the fitted maximal effect.

SMILES | APE1 inh-1 | Pol beta inh | Pol kappa inh | POLH inh | POLI inh | GLS inhibitor | Endo IV inh | APE1 inh-2 | others
Cc1ccc(CNc2ccc(-c3nc(-c4ccco4)no3)cc2[N+](=O)[O-])cc1 | . | 32% | 8% | -12% | -5% | 2% | . | .
CN(C)S(=O)(=O)NCCNc1ccc(C(F)(F)F)cc1[N+](=O)[O-] | -1% | 1% | -9% | -25% | -24% | -9% | . | .
CN(Cc1ccccc1)S(=O)(=O)c1ccc2[nH]c(=O)oc2c1 | -16% | -1% | -1% | -15% | -14% | -1% | . | .
O=c1cc(O)cc(/C=C/c2ccc(O)c(O)c2)o1 | 0.71µM* | 0.22µM* | 0.75µM* | 0.79µM* | 0.71µM* | . | 3%[57.1 µM] | -18%
O=C(O)C[C@@H]1C(=O)O[C@@H]2C(COC(=O)c3cc(O)c(O)c(O)c3)O[C@@H](OC(=O)c3cc(O)c(O)c(O)c3)[C@@H](OC(=O)c3cc(O)c(O)c4c3[C@H]1[C@H](O)C(=O)O4)[C@H]2OC(=O)c1cc(O)c(O)c(O)c1 (stereo partly specified) | 0.0089µM* | 0.18µM* | . | . | . | . | ? | 0.0022µM* | APE1 dye cs=?;APE1 FP inh=?
O=C(N/N=C/c1ccc2c(c1)OCO2)c1ccc2c(c1)OCCO2 | 13% | -1% | 1% | -25% | -7% | -8% | . | .
Cc1c(-c2nc(-c3ccc(C(F)(F)F)cc3)no2)n(C)oc1=O | 0% | -1% | 5% | -8% | 50% | 3% | . | .
CN1C2CCC1CC(OC(=O)c1c[nH]c3ccccc13)C2 (stereo unspecified) | 19% | 16%[57.1 µM] | 8%[60.1 µM] | 5% | -7% | 5% | -12%[57.1 µM] | -22%
O=C(CCN1C(=O)/C(=C\c2ccccc2Cl)SC1=S)Nc1cccnc1 | 16% | 2% | -6% | -25% | 24% | -1% | . | .
Nc1ncnc2c1ncn2[C@@H]1O[C@H](C(=O)N2CCC(F)(F)CC2)[C@@H](O)[C@H]1O | . | . | . | . | . | 0% | . | .
O=C(c1cc(S(=O)(=O)N2CCOCC2)ccc1Cl)N1CCc2ccccc2C1 | 3% | 85% | -10% | -14% | 19% | 6% | . | .
Cc1ccc(NC(=O)/C(=C\c2ccco2)NC(=O)c2ccco2)cc1 | -7% | 34% | -22% | 0% | 16% | 5% | . | .
O=C(Nc1ccc2nc(-c3ccco3)c(-c3ccco3)nc2c1)N1CCCCCC1 | 3.5µM* | 2.2µM* | 7.1µM* | 10µM* | 3.2µM* | ? | ? | 4µM* | APE1 dye cs=?;APE1 FP inh=13µM*
COc1ccc(C=C2SC(=S)NC2=O)cc1 | . | . | -1% | -9% | 39% | -15% | . | .
CCCCC(=O)N(Cc1ccc2c(c1)OCO2)Cc1nc2ccccc2c(=O)[nH]1 | 6% | 0% | -3% | -10% | 82% | -25% | . | .
O=C(O)C1CC=CCC1C(=O)Nc1ccccc1 (stereo unspecified) | -17% | 32µM* | -6% | ? | 10% | 12% | . | -23%
CCOC(=O)c1c(C)[nH]c(C)c1C=O | -4% | 8% | 2% | -13% | 182% | -7% | . | .
CCc1sc(Nc2cccc(C)c2C)nc1-c1cc2cccc(OC)c2oc1=O | . | -20% | 0%[60.1 µM] | -27% | 22% | 2% | . | .
Cc1ccc([N+](=O)[O-])cc1-c1ccc(/C=C(\C#N)c2[nH]nc(N)c2C#N)o1 | ? | 6.3µM* | ? | ? | 56µM* | 4% | -3% | 7.1µM* | APE1 dye cs=7.1µM*;APE1 FP inh=16%
CCCN1C(=O)/C(=C\C=C2/Sc3ccccc3N2CC)SC1=S | 9% | -3% | . | . | . | . | . | .
COc1ccc(OC)c(/C=N\Nc2nccs2)c1 | . | . | -3% | -1% | 40% | -2% | . | .
Cc1cc(-c2cc(C(=O)NCc3ccccc3)on2)nc(S(C)(=O)=O)n1 | 3% | 10% | 0% | -3% | 4% | 1% | . | .
Nc1ccc(N(CCO)CCO)cc1 | 20µM* | 18µM* | -41% | -20% | 2.8µM* | ? | 6% | -15%[24.4 µM] | APE1 dye cs=-3%;APE1 FP inh=-11%
Cc1ccc(NC(=O)Cc2ccc(Cl)cc2)nc1 | . | . | -1% | -19% | -10%[58.9 µM] | -1% | . | .
Cc1ccc(/C=c2\sc3nc(-c4ccccc4Br)nn3c2=O)o1 | 13µM* | 14µM* | 20µM* | 10µM* | ? | -1% | 8% | -26%[24.4 µM] | APE1 dye cs=?;APE1 FP inh=14%
SMILES | APE1 inh-1 | Pol beta inh | Pol kappa inh | POLH inh | POLI inh | GLS inhibitor | Endo IV inh | APE1 inh-2 | others
O=C(O)c1ccccc1-n1cnnn1 | 0% | 0% | -24% | 2% | -7% | 0% | . | .
O=C(NNC(=O)c1ccc(Br)o1)c1ccc(NC(=O)c2ccccc2)cc1 | 14µM* | ? | -26% | -3% | -27% | -3% | 1% | ? | APE1 dye cs=4%;APE1 FP inh=1%
Cc1ccc(NC(=O)c2ccc3ccccc3n2)cc1S(=O)(=O)N(C)C | 1% | -3% | 4% | -20% | 137% | -34% | . | .
NC(=O)c1cc[n+](CC2=C(C(=O)O)N3C(=O)[C@@H](NC(=O)[C@@H](c4ccccc4)S(=O)(=O)[O-])[C@H]3SC2)cc1 | ? | 10µM* | 27µM* | 3.2µM* | 14µM* | . | 3%[57.1 µM] | -76%
Nc1ccc(-c2nc3ccc(-c4nc5ccc(N)cc5[nH]4)cc3[nH]2)cc1 | ? | 1.4µM* | 2.7µM* | 6.3µM* | 4µM* | . | 28µM* | 16µM*
NC[C@@H](O)c1ccc(O)c(O)c1 | 1µM* | . | 12µM* | . | . | . | -5%[57.1 µM] | 4µM*
CN1C(=O)S/C(=C/c2cccn2-c2cccc(C(=O)O)c2)C1=O | ? | ? | -32% | 50µM* | ? | 5% | 1% | ? | APE1 dye cs=?;APE1 FP inh=?
O=C(Nc1ccccc1F)c1cnn2c1NC(=C1CC1)C=C2C(F)F | . | . | -83% | . | ? | . | . | .
CCCN(C(=O)c1cccs1)c1c(N)n(Cc2ccccc2)c(=O)[nH]c1=O | 48% | . | 5% | 2% | 12% | 0% | . | .
